What is called AC50 is the midpoint of the concentration-response curve, whichever way the signal moves. Usually inhibition stands for the change of the read-out against control, counted positive when it falls.

19 molecules from PubChem BioAssay can be followed below.

Test [1] in a line: growth inhibition of DIPG glioma cells, dose response, cell-based, SU-DIPG-XVII, MIPE5.0, CellTiter-Glo, qHTS (AID 1347060; cut-off not given, nearly all actives have AC50 up to about 26 µM;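 for AC50: cells exposed to compound for 48 hours before viability readout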). As to conditions: SU-DIPG-XVII viability, CellTiter-Glo ATP luminescence. On the technique in general: ATP-based viability assays read luminescence as a measure of living cells.
Test [2] in a line: kinase inhibitors against Plasmodium liver-stage infection, cell-based, known kinase inhibitor set, luminescence, hepatoma host viability (AID 624392; call rule not given here;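 note: infected cells incubated roughly two days before readout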). As to conditions: Plasmodium liver stage in hepatoma cells, luciferase luminescence, concentration not given here; liver cell % of control: measured here: host liver cell viability; parasite % of control: stronger effect = lower value.
Test [3] addresses ATP-dependent translocase ABCB1 (Homo sapiens) (UniProt P08183). Description: MDR1 (ABCB1) efflux transporter inhibition, cell-based (AID 377; in the data active = fluorescence slope change above about 50%). As to conditions: MDR1-expressing cells, fluorescent substrate accumulation slope; stronger effect = higher value; concentration not given here.
The nature of test [4]: LFS_MB_2R medulloblastoma cell growth inhibition, synergistic combos for chromothripsis tumors, cisplatin combos (AID 1671457).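 Note: cells exposed to compound for four days before readout.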 As to conditions: LFS_MB_2R medulloblastoma cells, stronger effect = higher value.
The nature of test [5]: UWB1.289_BRCA1 ovarian cancer growth, cell-based, BGB or cisplatin combinations (AID 1671459). As to conditions: UWB1.289 BRCA1 ovarian carcinoma, drug combinations, stronger effect = higher value.
Test [6] in a line: human astrocyte viability loss, single and combined drugs, cytotoxicity control for chromothriptic childhood tumor combination screen, cell-based, BGB or cisplatin IC20 combos (AID 1671460).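 Note: cells exposed to compounds for 96 hours before viability readout; 0% = vehicle and 100% = killing control.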 As to conditions: Human astrocytes, drug combinations, stronger effect = higher value.
A short description of test [7]: inhibitors of Cryptococcus chitosan production, flow cytometry, Cibacron Brilliant Red staining (AID 1347148; call rule not given here;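 note: compound exposure lasted three days at 37 degrees C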). As to conditions: Cryptococcus neoformans chitosan, stronger effect = lower value; at 10 µM unless noted. In general terms: In flow cytometry, cells or beads pass a laser one at a time.
Test [8] has as its target Mitogen-activated protein kinase 7 (Homo sapiens) (UniProt Q13164). Description: ERK5 transactivation activators in reporter cells, primary screen, cell-based, HTS (AID 1508626;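 active = luciferase signal above three times the same-plate solvent-only control wells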;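 note: luciferase driven by Gal4-ERK5 fusion binding five Gal4 sites before minimal TATA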). As to conditions: HeLa Gal4-ERK5 transactivation, 18 h, at 5 µM, stronger effect = higher value.
The mark [9] stands for this setting: measured here: combination with cisplatin, at 0.5 µM.
Where [10] appears, read: measured here: combination with cisplatin, at 5 µM.
Setting [11] is: BGB combination, concentration series, at 5 µM.
[12] abbreviates: cisplatin combination, concentration series, at 5 µM.
[13] abbreviates: measured here: combo with BGB IC20, at 0.5 µM.
Where [14] appears, read: measured here: combo with cisplatin IC20, at 0.5 µM.

Where “and” joins values, the source holds several entries; their conditions need not be identical. Equal entries are not always repeated. Inconclusive results are not listed. Calls of active or inactive are those of the source. Cut-off read from the data, not from the text of the source, unless noted: active = inhibition above about 80%; inactive = the rest.

Sequence of Mitogen-activated protein kinase 7 (Homo sapiens) (Q13164 whole entry, looked up, the tested form may be a part): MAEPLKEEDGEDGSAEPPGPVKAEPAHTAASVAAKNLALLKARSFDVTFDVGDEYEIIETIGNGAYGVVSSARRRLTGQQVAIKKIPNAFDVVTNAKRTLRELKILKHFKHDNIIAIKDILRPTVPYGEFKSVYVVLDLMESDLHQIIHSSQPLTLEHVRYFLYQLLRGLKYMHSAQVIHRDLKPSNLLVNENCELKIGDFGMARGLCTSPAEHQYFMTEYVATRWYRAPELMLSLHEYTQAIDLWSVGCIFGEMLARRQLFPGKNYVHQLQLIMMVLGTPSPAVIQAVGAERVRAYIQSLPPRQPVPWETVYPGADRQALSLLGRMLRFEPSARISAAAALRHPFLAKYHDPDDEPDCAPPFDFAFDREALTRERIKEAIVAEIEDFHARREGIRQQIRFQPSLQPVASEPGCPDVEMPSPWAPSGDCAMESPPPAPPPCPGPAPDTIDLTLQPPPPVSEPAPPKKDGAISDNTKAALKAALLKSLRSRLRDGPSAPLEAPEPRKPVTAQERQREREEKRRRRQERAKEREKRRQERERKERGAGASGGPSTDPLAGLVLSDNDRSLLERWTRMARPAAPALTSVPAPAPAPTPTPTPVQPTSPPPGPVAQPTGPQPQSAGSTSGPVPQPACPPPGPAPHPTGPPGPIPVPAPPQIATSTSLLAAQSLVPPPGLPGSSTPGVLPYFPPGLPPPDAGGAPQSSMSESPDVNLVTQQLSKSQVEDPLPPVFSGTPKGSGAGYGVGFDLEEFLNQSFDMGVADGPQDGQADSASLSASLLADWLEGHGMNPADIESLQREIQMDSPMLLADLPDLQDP
Sequence of ATP-dependent translocase ABCB1 (Homo sapiens) (P08183 whole entry, looked up): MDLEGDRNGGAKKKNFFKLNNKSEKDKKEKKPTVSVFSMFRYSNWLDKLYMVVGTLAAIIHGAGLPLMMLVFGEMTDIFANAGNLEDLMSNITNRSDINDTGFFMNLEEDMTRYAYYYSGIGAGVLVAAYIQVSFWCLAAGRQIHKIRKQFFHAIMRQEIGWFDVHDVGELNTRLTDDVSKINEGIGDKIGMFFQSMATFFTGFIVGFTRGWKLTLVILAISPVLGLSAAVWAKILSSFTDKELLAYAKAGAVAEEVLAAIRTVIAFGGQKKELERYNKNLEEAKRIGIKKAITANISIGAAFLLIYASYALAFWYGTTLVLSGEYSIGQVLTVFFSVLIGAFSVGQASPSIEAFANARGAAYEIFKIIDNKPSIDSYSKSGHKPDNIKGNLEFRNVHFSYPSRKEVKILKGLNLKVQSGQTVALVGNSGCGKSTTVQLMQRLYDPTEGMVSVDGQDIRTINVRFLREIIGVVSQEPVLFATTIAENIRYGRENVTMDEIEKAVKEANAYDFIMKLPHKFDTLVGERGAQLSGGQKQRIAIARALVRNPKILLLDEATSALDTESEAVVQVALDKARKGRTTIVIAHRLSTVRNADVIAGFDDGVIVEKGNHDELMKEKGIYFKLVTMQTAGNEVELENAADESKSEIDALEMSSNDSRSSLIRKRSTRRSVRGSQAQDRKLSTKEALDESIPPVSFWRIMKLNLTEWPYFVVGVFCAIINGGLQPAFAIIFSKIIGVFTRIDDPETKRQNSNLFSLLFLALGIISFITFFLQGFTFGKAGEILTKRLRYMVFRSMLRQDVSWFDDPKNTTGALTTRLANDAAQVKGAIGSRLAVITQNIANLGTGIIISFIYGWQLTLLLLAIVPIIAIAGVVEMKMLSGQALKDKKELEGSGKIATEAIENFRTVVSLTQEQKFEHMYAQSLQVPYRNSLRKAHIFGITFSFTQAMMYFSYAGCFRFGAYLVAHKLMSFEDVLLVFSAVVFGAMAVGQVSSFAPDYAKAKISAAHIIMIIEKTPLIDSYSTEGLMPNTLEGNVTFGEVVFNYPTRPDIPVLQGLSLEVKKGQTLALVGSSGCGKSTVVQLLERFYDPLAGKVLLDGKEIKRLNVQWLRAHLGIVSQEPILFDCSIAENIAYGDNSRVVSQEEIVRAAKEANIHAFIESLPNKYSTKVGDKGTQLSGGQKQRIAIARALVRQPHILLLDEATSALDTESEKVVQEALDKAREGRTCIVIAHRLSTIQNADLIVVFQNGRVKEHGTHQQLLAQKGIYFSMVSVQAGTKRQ

Regarding `O=C(O)c1ccc(-n2nc(-c3ccccc3O)nc2-c2ccccc2O)cc1`, the AC50 in test [1] was 16.6 µM (active).
Consider `Cc1ccc(Nc2nccc(N(C)c3ccc4c(C)n(C)nc4c3)n2)cc1S(N)(=O)=O`, for which, in test [2], the liver cell % of control was 87.8% and 92.8% and 108%; the parasite % of control is 30.2% (inactive) and 10.9% (inactive) and 16.3% (inactive). Further, in test [1], the half-maximal activity concentration (AC50) was 3.32 µM (active).
As to `CN1CCCN=C1/C=C/c1cccs1`, in test [1], the molecule was called inactive.
On to `C[C@@H]1C[C@H]2[C@@H]3CCC4=CC(=O)C=C[C@]4(C)[C@@]3(Cl)[C@@H](O)C[C@]2(C)[C@@]1(OC(=O)c1ccco1)C(=O)CCl`, for which the fluorescence slope change in test [3] is 21.4% (inactive).
As for `CCOC(=O)Nc1ccc(NCc2ccc(F)cc2)nc1N`, the inhibition in test [4] (at 0.5 µM) was -26.1% (inactive); in test [4] (setting [9]), -30.1%; in test [4] (setting [10]), -38%; in test [5] (setting [11]), -6.96%; in test [5] (at 0.5 µM), -1.39% (inactive); in test [5] (setting [12]), 8.03%. In addition, the figures for the inhibition in test [6] (at 0.5 µM), in test [6] (setting [13]) and in test [6] (setting [14]) were 3.76% (inactive), 6.16% and 13.9%, respectively.
Take `CC1=C(C)C(=O)C(CCCCC#CCCCC#CCO)=C(C)C1=O`: the fold fluorescence in test [7] is 9.55 [at 153.2 µM] (inactive).
In the case of `O=c1[nH]c(=O)n([C@H]2C[C@H](O)[C@@H](CO)O2)cc1C(F)(F)F`, the luciferase signal in test [8] was 36 AU (inactive). Moreover, the inhibition in test [4] (at 0.5 µM) was -13.5% (inactive); in test [4] (setting [9]), -15.3%; in test [4] (setting [10]), -85.8%; in test [5] (setting [11]) it was 3.66%; in test [5] (at 0.5 µM), -12.4% (inactive); in test [5] (setting [12]) it was 9.54%. For the same molecule, the inhibition was -1.16% (inactive) in test [6] (at 0.5 µM), 5.49% in test [6] (setting [13]) and -19.9% in test [6] (setting [14]).
On to `C#Cc1cccc(Nc2ncnc3cc(OCCOC)c(OCCOC)cc23)c1`, for which, in test [2], the liver cell % of control was 94.7% and 95% and 97.1%; the parasite % of control is 281% (inactive) and 87% (inactive) and 63.1% (inactive).
For the molecule `CCCCCCCCCCCCCCC[C@H](O)[C@@H](N)CO`, in test [7], the fold fluorescence is 7.01 (inactive).
For `OCCN1CCN(CC/C=C2/c3ccccc3Sc3ccc(C(F)(F)F)cc32)CC1`, the fluorescence slope change in test [3] was 77.6% (active).
As for `C(=C\c1ccccc1)/CN1CCN(C(c2ccccc2)c2ccccc2)CC1`, the fluorescence slope change in test [3] is 102% (active).
For `O=c1[nH]c(=O)n([C@H]2C[C@H](O)[C@@H](CO)O2)cc1Br`, the inhibition is -21.2% (inactive) in test [4] (at 0.5 µM); -22.2% in test [4] (setting [9]); -17.4% in test [4] (setting [10]); 35.6% in test [5] (setting [11]); 9.43% (inactive) in test [5] (at 0.5 µM); 29% in test [5] (setting [12]). Besides, the values for the inhibition in test [6] (at 0.5 µM), in test [6] (setting [13]) and in test [6] (setting [14]) were 11% (inactive), 6.3% and 12.5%, respectively.
For the molecule `CC1(C)[C@@H](OC(=O)CCC(=O)O)CC[C@]2(C)[C@H]3C(=O)C=C4[C@@H]5C[C@@](C)(C(=O)O)CC[C@]5(C)CC[C@@]4(C)[C@]3(C)CC[C@@H]12`, the fluorescence slope change in test [3] was 123% (active). Besides, in test [8], the luciferase signal is 60 AU (inactive).
The like results for `C[C@H](NCCc1ccc(O)cc1)[C@H](O)c1ccc(O)cc1` were, in that order, 27.4% (inactive) and 96 AU (inactive).
In the case of `CC(C)(C)NC[C@H](O)COc1cccc2c1CCCC2=O`, in test [8], the luciferase signal was 88 AU (inactive).
Regarding `Cc1ncc(C[n+]2csc(CCO)c2C)c(N)n1`, the fluorescence slope change in test [3] was 80.3% (active). In addition, the luciferase signal in test [8] was 44 AU (inactive).
Turning to `C#CC1(O)CC[C@H]2[C@@H]3CCC4=CCCC[C@@H]4[C@H]3CC[C@@]21C` (stereo partly specified), the fluorescence slope change in test [3] was 88.5% (active). In addition, in test [8], the luciferase signal was 80 AU (inactive).
As for `C=C1C[C@H]2[C@@H]3C=C(C)C4=CC(=O)CC[C@]4(C)[C@H]3CC[C@]2(C)[C@@]1(OC(C)=O)C(C)=O`, the luciferase signal in test [8] was 64 AU (inactive).
With `OCCOCCN1CCN(C(c2ccccc2)c2ccc(Cl)cc2)CC1` (stereo unspecified), the fluorescence slope change in test [3] is 127% (active).
